Laboratory results taken from PubChem BioAssay AID651820 (National Center for Advancing Translational Sciences (NCATS), 2012).
Hit rate of the full screen: of about 340,000 compounds, about 12,000 (3.5%) were called active. A call without a number means that no potency is given here. Another 18% or so got no clear call; they are omitted. Calls follow the shape of the dose curve; as a rule, active = well fitted inhibition curve with a large enough effect; inconclusive = small, poorly fitted or top-dose-only effect, or another doubt; inactive = no such curve, though single readings can be large or run the other way. This excerpt belongs to a sample that is enriched for actives.

assay: qHTS Assay for Inhibitors of Hepatitis C Virus (HCV); conditions: Huh7.5.1 HCVcc-Cre infection, luciferase reporter, 44 h; series mostly up to 41.8 µM
Text: Hepatitis C virus (HCV) infects about 200 million people in the world. Many infected people progress to chronic liver disease including cirrhosis with a risk of developing liver cancer. To date, there is no effective vaccine for hepatitis C. Current therapy based on interferon is only effective in about half of the patients and is associated with significant adverse effects. The fraction of people with HCV who can complete a successful treatment is estimated to be no more than 10 percent. Recent development of direct-acting antivirals against HCV, such as protease and polymerase inhibitors, is promising but still requires combination with peginterferon and ribavirin for maximal efficacy. In addition, these agents are associated with high rate of resistance and many have significant side effects. Due to the lack of a culture system for infectious HCV, the search for new HCV drugs has been greatly hampered. […] High-throughput screening (HTS) with an infectious HCV system would cover the complete spectrum of potentially druggable targets in all stages of HCV lifecycle, and would have more biological relevance than other cell-based assays. Moreover, targeting several key processes in the viral life cycle may not only increase antiviral efficacy; more importantly, it may also reduce the capacity of the virus to develop resistance to the compound. The goal of this project is to identify novel HCV inhibitors as new therapies for hepatitis C, using a highly sensitive and specific assay platform which is based on a HCV infectious cell culture system established in the laboratory and adapted for high-throughput HCV drug screen. NIH Chemical Genomics Center [NCGC] NIH Molecular Libraries Probe Centers Network [MLPCN] MLPCN Grant: MH095511 Assay Submitter (PI): Jake Liang, NIDDK
The assay will start with plating 1,000 cells/well in 3 µL volume and culture for 4 h. Then 23 nL of compounds from the library collection will be added to each well, followed by adding 2.5 µL of HCVcc-Cre virus (~ 0.5 moi) and further cultured for 44 h before the luciferase assay. A volume of 4.5 µL luciferase substrates will be added to each well and the plates will be incubated at room temperature for 15 min. and then read for 15 sec. for the luciferase activity

| Compound | Potency |
| --- | --- |
| O=C(c1cc(-c2ccc(Cl)cc2)on1)N1CCN(c2ccccc2)CC1 | inactive |
| O=C(CSc1nc(-c2ccccc2)cs1)Nc1cccc([N+](=O)[O-])c1 | 11.2 µM (active) |
| COc1ccc(C(=O)O)cc1S(=O)(=O)NC1CCN(Cc2ccccc2)CC1 | inactive |
| CC(NC(=O)COC(=O)c1ccc2ccccc2n1)c1ccccc1 (centres undefined) | inactive |
| O=C(NN=CC=Cc1ccccc1)C(O)C(O)C(=O)NN=CC=Cc1ccccc1 (centres undefined) | inactive |
| COC(=O)c1nc(NC(=O)c2ccc(C(C)(C)C)cc2)n[nH]1 | inactive |
| CCOc1cc2[nH]c(=S)n(Cc3ccc(C(=O)N4CCN(C)CC4)cc3)c(=O)c2cc1OCC | 12.6 µM (active) |
| O=C(COc1ccc([N+](=O)[O-])cc1)Nc1ccc(N2CCCC2)cc1 | inactive |
| CCc1nnc(NC(=O)c2cc(S(=O)(=O)N3CCCCC3)ccc2C)s1 | inactive |
| COc1cc2c(cc1OC)C(c1ccncc1)CC(=O)N2 (centres undefined) | inactive |
| CN(CC(=O)Nc1cccc(F)c1)CC(=O)Nc1cccc([N+](=O)[O-])c1 | inactive |
| CC(CN1CCCCC1)OC(=O)c1ccccc1Cl (centres undefined) | inactive |
| COc1cc(OC)cc(C(=O)NC(C(=O)N2CCC2)C(C)C)c1 (centres undefined) | inactive |
| O=C(Nc1nc(-c2ccncc2)cs1)C1COc2ccccc2O1 (centres undefined) | inactive |
| CCOC(=O)c1ccc(NC(=O)CS(=O)(=O)c2cn(CC)c3ccccc23)cc1 | 14.1 µM (active) |
| COc1ccc(S(=O)(=O)N2CCOCC2)cc1NC(=O)CSc1nnc(NC2CC2)s1 | inactive |
| CCSc1nnc(NC(=O)c2ccc(C)cc2)s1 | inactive |
| NS(=O)(=O)c1ccc(CNC(=S)NC(=O)c2ccco2)cc1 | inactive |
| C/C(=N\NC(=O)Cc1ccc(Br)cc1)c1cccnc1 | inactive |
| CC1CC(=NNC(=O)C2COc3ccccc3O2)CC(C)(C)C1 (centres undefined) | inactive |
| COC(=O)[C@]1(C)N[C@H](c2ccc(-c3ccc(Cl)c(Cl)c3)cc2)[C@@H]2C(=O)N(C)C(=O)[C@@H]21 | inactive |
| CN(C)S(=O)(=O)c1ccc(Oc2ccc(S(=O)(=O)N(C)C)cc2)cc1 | 11.2 µM (active) |
| Cc1ccc(NC(=O)CCC(=O)N2CCC(c3ccccc3)=N2)cc1S(=O)(=O)N1CCCCC1 | inactive |
| Brc1ccccc1CN1CCC(Cc2ccccc2)CC1 | inactive |
| COc1cccc(CNC(=O)CN2C(=O)NC(Cc3ccccc3)(c3ccccc3)C2=O)c1 (centres undefined) | inactive |
| COc1cccc(N2CCN(CC(=O)Nc3ccnn3C3CCCC3)CC2)c1 | 10 µM (active) |
| CCCCn1c(N)c(N(CCC(C)C)C(=O)c2ccc(COc3ccccc3)o2)c(=O)[nH]c1=O | inactive |
| O=C(CSc1ccccn1)N1CCN(S(=O)(=O)c2ccc(Cl)cc2)CC1 | inactive |
| Cc1ccc(Cn2c(C)c3cnn(CC(=O)NCCN4CCOCC4)c(=O)c3c2C)cc1 | inactive |
